From PubChem BioAssay
Shown are actives, neighbours in structure and some others; about 7.3% of the full set was active somewhere.
NPC1 prom act = activates the NPC1 promoter | Huh7 NPC1 promoter luciferase reporter, 24 h | Potency, µM (top dose mostly 9.22 µM), hits mostly activators | actives 2.4% (n = 320,000) | AID 485313; also: nearly all actives have a fitted effect of over 60% in size
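Stably transfected Huh7 (NPC1 promoter→luciferase), 1500 cells/well in Opti-MEM + 10% FBS, 2 h settle, then compound 24 h at 37 °C. Luminescence after 10 min with Amplite reagent.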
Rab9 promoter act = Rab9 promoter activation | Huh7 Rab9 promoter-luciferase reporter, luminescence, 24 h | Potency, µM (doses to about 9.22 µM), actives largely listed as activators | actives 2.8% (n = 320,000); also: nearly all actives have a fitted effect of over 60% in size
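Promoter activation is measured as luciferase luminescence in Huh7 cells stably transfected with a Rab9 promoter–luciferase construct, following 24 h compound exposure at 37 °C and 10 min reagent incubation at ambient temperature.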
ELG1 genotox = genotoxicity induction in ELG1-luciferase HEK293T cells; Potency, µM (doses to about 46 µM), actives largely listed as activators; actives 1.3% (n = 330,000); HEK293T ELG1-luciferase reporter, luminescence, 16 h; also: nearly all actives have a fitted effect of over 60% in size
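Quantitative HTS format in 1536-well plates. HEK293T ELG1-luciferase reporter cells receive test compound and are incubated 16 hr at 37 °C, 5% CO2; ONE-Glo added, 30 min room temperature, then luminescence read.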
SMN2 splice up = increases expression of the SMN2 splice variant; HEK293 SMN2-luciferase splicing reporter, luminescence, 30-36 h; Potency, µM (highest dose often 46.1 µM), usual class: activators; actives 2.8% (n = 210,000); also: nearly all actives have a fitted effect of over 55% in size
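HEK293 cells carry an SMN2 minigene-luciferase reporter in which exon 7 inclusion puts luciferase in frame. Cells were seeded at 2000 cells/well, attached for 10-12 hours, then exposed to compounds for 30-36 hours at 37C before ONE-Glo luminescence.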
Luc counter = blocks Kinase-Glo luciferase, a counter-screen artifact. Potency, µM (series often up to 38.3 µM), actives largely listed as inhibitors. Kinase-Glo luciferase, ATP luminescence, 8 min. actives 0.28% (n = 200,000); also: nearly all actives have a fitted effect of over 60% in size
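Compounds were added to a substrate mix at pH 7.2 (50 mM imidazole, 10 uM ATP, within the enzyme's linear range), followed by Kinase-Glo detection reagent; luminescence was measured after 8 minutes at ambient temperature.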
FLuc counter = firefly luciferase modulation, counter-screen for miR-21 project; P08659; purified FLuc, Km substrates, luminescence inhibition; Potency, µM (doses to about 57.5 µM), most hits filed as inhibitors; actives 6.9% (n = 360,000); also: nearly all actives have a fitted effect of over 55% in size
Target sequence (P08659 whole entry, looked up): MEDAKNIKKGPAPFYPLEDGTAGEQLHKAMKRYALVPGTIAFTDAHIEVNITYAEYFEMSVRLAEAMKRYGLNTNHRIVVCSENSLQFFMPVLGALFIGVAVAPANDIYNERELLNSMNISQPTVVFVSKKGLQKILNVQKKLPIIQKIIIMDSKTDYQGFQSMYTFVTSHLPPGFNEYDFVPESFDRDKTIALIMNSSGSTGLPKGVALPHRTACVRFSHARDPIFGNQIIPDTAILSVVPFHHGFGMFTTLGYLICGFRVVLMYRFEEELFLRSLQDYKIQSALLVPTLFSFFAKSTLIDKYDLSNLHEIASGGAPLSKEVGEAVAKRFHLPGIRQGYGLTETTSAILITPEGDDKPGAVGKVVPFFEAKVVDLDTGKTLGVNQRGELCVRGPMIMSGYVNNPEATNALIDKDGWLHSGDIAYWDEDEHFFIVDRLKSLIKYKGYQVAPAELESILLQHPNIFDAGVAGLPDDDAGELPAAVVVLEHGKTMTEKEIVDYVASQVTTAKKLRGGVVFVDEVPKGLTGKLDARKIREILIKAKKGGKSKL
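Biochemical qHTS of compounds, final roughly 60 µM downward over six points, against 10 nM purified firefly luciferase using Km concentrations of substrates (10 uM D-luciferin, 10 uM ATP) in Tris acetate pH 7.5 buffer; luminescence output.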
Hits are given with their value; . = inactive; ? = inconclusive; / = no result given; [ ] = remark or other dose. Calls follow the shape of the dose curve; as a rule, active = well fitted curve in the direction sought with a large enough effect; inconclusive = small, poorly fitted or top-dose-only effect, or another doubt; inactive = no such curve, though single readings can be large; an effect the other way counts as inactive or inconclusive.

SMILES	NPC1 prom act	Rab9 promoter act	ELG1 genotox	SMN2 splice up	Luc counter	FLuc counter
COc1cccc(C(=O)Nc2cccc(OCC(=O)O)c2)c1	.	.	.	.	.	24µM
CC(C)Oc1cccc(C(=O)Nc2ccccc2N2CCOCC2)c1	.	.	.	.	.	?
O=C(O)[C@H]1CC=CC[C@@H]1C(=O)Nc1cccc(O)c1	/	/	/	.[9.22 µM]	.[7.66 µM]	/
COc1ccc(C(=O)Nc2ccccc2C(=O)Nc2ccccc2C(=O)O)cc1	3.2µM	2.8µM	.	/	/	0.48µM
O=C(O)CSc1cccc[n+]1[O-]	/	/	/	.	.	.
CCOC(=O)c1c(S(=O)(=O)N2CCCC(C(=O)Nc3cccc(CC)c3)C2)c(C)n(CC)c1C (configuration not stated)	/	/	/	/	/	.
O=C(N/N=C/C1CC=CCC1)c1ccc(O)cc1O (configuration not stated)	.	.	.	.	.	19µM
Cc1cccnc1NC(=O)/C=C/c1ccc2c(c1)OCO2	2.51µM	2.82µM	?	15.8µM	.	19µM
Nc1nc2c(c(=O)[nH]1)C(c1ccccc1)C1=C(N2)c2ccccc2C1=O (configuration not stated)	.	.	.	/	/	.
CCC(C)NC(=O)C1CCN(S(=O)(=O)c2ccc3c(ccn3CC)c2)CC1 (configuration not stated)	/	/	/	/	/	.
Cc1ccc(OCC(=O)Nc2ccc(S(=O)(=O)Nc3cc(C)on3)cc2)c(Br)c1	/	/	/	.	/	21µM
Nc1ncnc(Nc2ccc(F)cc2)n1	.	.	.	.	.	.
O=C(COc1ccccc1Cl)Nc1ccccc1C(=O)Nc1cccc(C(=O)O)c1	?	?	?	/	/	7.6µM
N#Cc1sc2nc3c(cc2c1N)CCCC3	.	.	.	.	.	13µM
CCN(CC)c1ccc(NC(=O)c2ccc3c(c2)OCO3)cc1	?	2.2µM	?	/	/	6.7µM
CCCn1c(N)c(C(=O)CSc2nc3ccccc3s2)c(=O)[nH]c1=O	.	.	.	13µM	.	.
O=C(Nc1ccc(N2CCN(C(=O)c3cccs3)CC2)c(Cl)c1)c1ccco1	.	.	.	.	.	?
CCC(OC(=O)C1=Cc2ccccc2OC1)C(=O)NCc1ccco1 (configuration not stated)	.	.	.	/	.	.
COc1ccc(/C=N/N=C2/NC(=O)C(CC(=O)O)S2)cc1OCc1ccccc1Cl (configuration not stated)	.	.	.	.	.	.
Cc1cc(C)c(NC(=O)CN2C(=O)c3cccnc3Oc3ccc(C)cc32)c(C)c1	/	/	/	/	/	.
Cc1cccc(-n2cc(CNCCN3CCOC3=O)c(-c3cccc(F)c3)n2)c1	.	.	.	/	/	9.5µM
Cc1ccc(NC(=O)COc2ccc(-c3nn(C)c(=O)c4ccccc34)cc2)c(C)c1	/	/	/	.	/	.
COc1ccc(/C=C2/N=C3CCCCCN3C2=O)cc1OC	.	.	?	.	.	?
O=C(NNc1nc(-c2ccc(Br)cc2)cs1)c1ccco1	.	?	?	.	.	8.5µM
Cc1ccccc1SCC(=O)NNC(=O)c1ccccc1O	.	.	?	/	/	24µM
SMILES	NPC1 prom act	Rab9 promoter act	ELG1 genotox	SMN2 splice up	Luc counter	FLuc counter
O=C(c1cc(-c2ccccc2)on1)N1CCCc2ccccc21	.	?	?	/	.	23.9µM
Cc1cccc(C(=O)OCC(=O)N2CCCCCC2)c1	?	?	?	/	/	19µM
CCOC(=O)c1cc(-c2ccc3c(c2)OCCO3)n[nH]1	3.2µM	1.6µM	?	/	.	2.4µM
Clc1ccccc1Cc1noc(CN2CCSCC2)n1	.	.	.	.	.	.
COc1ccc(NC(=O)c2ccccc2NC(=O)NC2CCCCC2)cc1	.	.	.	.	.	5.4µM
O=C(/C=C/c1ccccc1Cl)N1CCN(c2ncccn2)CC1	.	.	.	.	.	?
Cc1cc(NC(=O)/C=C/c2ccccc2Cl)no1	2.82µM	2.82µM	.	?	.	?
O=C(Cc1ccc(F)cc1)NCc1ccc2c(c1)CCN2C(=O)c1ccc(F)cc1	/	/	/	/	/	.
COc1ccccc1CCc1nnc(CCC(=O)N(C)Cc2ccncc2C)o1	.	.	.	/	.	.
CCOC(=O)Cn1c(=O)c2c(nc3n2CCN3c2ccc(C)cc2)n(C)c1=O	.	.	.	.	.	.
O=C(O)c1ccc(N/N=C/C=C/c2ccccc2[N+](=O)[O-])cc1	1.4µM	1.4µM	?	8.9µM	.	3.4µM
Nc1ncnc2c1ncn2[C@@H]1O[C@H](COP(=O)(O)O)[C@@H](O)[C@@H]1O	/	/	/	.	4µM	/
CCOC(=O)c1ccc(NC(=S)Nc2ccccn2)cc1	?	.	15µM	.	.	.
Nc1nnc(N2CCCCCC2)s1	.	.	.	.	.	.
Cc1ccc2nc(SCC(=O)Nc3ccc(C(N)=O)cc3)[nH]c2c1	.	.	.	/	.	.
COc1cccc(CN2C(=O)c3ccccc3Sc3ccc(C(=O)NCc4ccccc4)cc32)c1	/	/	/	.	/	.
COc1ccc(NC(=O)c2ccc(NCC3CCCO3)c([N+](=O)[O-])c2)cc1 (configuration not stated)	.	.	.	.	.	?
Cc1ccc(C)c(N2CCN(c3cnn(-c4nc5ccccc5s4)c(=O)c3Cl)CC2)c1	2.24µM	1.58µM	18.4µM	?	.	6.75µM
O=C(CN1CCOCC1)Nc1nc2ccc(F)cc2s1	.	.	?	.	.	.
CCCCN(CCCC)C(=O)CN(C)S(=O)(=O)c1ccc2c(c1)c(=O)n(C)c(=O)n2C	/	/	/	.	/	.
CCc1cc2c(=O)oc(-c3ccccc3F)nc2s1	.	.	.	/	/	3.4µM
O=C(/C=C/c1c(F)cccc1Cl)c1ccc(F)cc1	.	.	.	.	?	6.75µM
CCCSc1nsc(NC(=O)c2cccnc2OCC)n1	.	.	.	.	.	?
Cc1cc(NC(=O)NC(=O)c2ccccc2F)no1	?	3.55µM	?	/	/	?
Cc1cccc(-c2nc(S(=O)(=O)c3ccc(Cl)cc3)c(N3CCCCCC3)o2)c1	/	/	/	.	/	.
SMILES	NPC1 prom act	Rab9 promoter act	ELG1 genotox	SMN2 splice up	Luc counter	FLuc counter
COc1ccc(Nc2nn3c(=O)c4cc5c(cc4nc3s2)OCO5)c(OC)c1	/	/	/	.	/	.
CCOc1ccc(CCNC(=O)Cn2ncn3nc(-c4ccc(OC)cc4)cc3c2=O)cc1	.	.	?	/	/	.
Fc1ccc(-c2cn3cc(Cc4ccccc4)sc3n2)cc1	/	/	/	6.3µM	/	0.12µM
Cc1ccc(-c2cc(C(=O)Nc3c(C)n(C)n(-c4ccccc4)c3=O)c3ccccc3n2)cc1	/	/	.	/	/	/
O=C(COc1ccc(Cl)cc1Cl)Nc1ccc(-c2ccc(N3CCOCC3)nn2)cc1	?	?	.	/	/	.
Cc1cc(C)cc(OCC(=O)Nc2cccc(C(=O)O)c2)c1	?	?	.	?	.	15µM
